Shown are actives, neighbours in structure and some others; about 7.4% of the full set was active somewhere.
PD-1 reversal: activators reversing PD-1 mediated T-cell inhibition, primary screen, luminescence, primary human CD4 T cells, PD-L1 beads | CellTiter-Glo 96 h | activation, % (no concentration beside the values) | 29,000 tested, under 10 active | AID 2316, 2010; call rule not given here;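 further: 0% = median vehicle wells and 100% = positive control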
Shh pathway inh: Hedgehog pathway signaling inhibitors, primary screen, luminescence, Shh-LIGHT2 cells, Gli-luciferase | hit rate 2.1% among 22,000 | inhibition, % (test concentration not listed) | Shh-LIGHT2 Gli-luciferase reporter, 30 h;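 active means mean inhibition across valid replicates above about 65%, limit read from the data; inconclusive means mean under the limit, yet half or more replicates past it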;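 further: pathway switched on by Shh-conditioned medium diluted 1 in 25 in low serum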
YB-1 expression: inhibitors of YB-1 gene expression, primary screen, cell-based, fluorescence; AID 434959, 2010; U2OS, qRT-PCR YB-1 vs CDIP delta delta Cp, 16 h; hits give high values; zero = DMSO, each unit about twofold; delta delta Cp (YB-1 minus CDIP) (concentration not given with the values); hit rate 0.37% among 30,000;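 active means delta delta Cp rounded down to an integer at or above 3, about 3 SD of DMSO wells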;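 further: higher means less YB-1 transcript or more CDIP transcript relative to DMSO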
MITF inh: inhibitors of MITF, primary screen, MITF inhibitor project, cell-based, luminescence | TRPM1 promoter luciferase, 24 h | inhibition, % (test concentration not listed) | hit rate 0.28% among 37,000; in the data active means inhibition above about 85%; inconclusive means no clear call, values can overlap the other calls; inactive means below about 68%;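 further: human melanocyte line stably carrying TRPM1 promoter luciferase reporter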
NOMO-1 viab: NOMO-1 AML cell viability reduction, primary screen, STK33 inhibitor project, CellTiter-Glo luminescence | NOMO-1 AML viability, 72 h | inhibition, % (no concentration beside the values) | hit rate 7.5% among 37,000 | AID 2330, 2010; in the data active means inhibition above about 80%; inconclusive means no clear call, values can overlap the other calls
* = called active by the depositor; ? = inconclusive; · = no result shown.

SMILES	PD-1 reversal	Shh pathway inh	YB-1 expression	MITF inh	NOMO-1 viab
Cc1cccc(OCC(=O)NC(=S)Nc2ccc(C)cc2O)c1	-11	·	·	30	102*
C[C@H](CO)N1C[C@H](C)[C@H](CN(C)Cc2ccc3c(c2)OCO3)Oc2ccc(NC(=O)Cc3ccccc3)cc2C1=O	-2	2	0.69	-7	109*
C[C@]12CCC3c4ccc(O)cc4CCC3C1C[C@@H](O)[C@@H]2O (some centres undefined)	·	?	0.054	2	10
C[C@@H]1CCCCO[C@@H](CN(C)S(=O)(=O)c2ccc(Cl)cc2)[C@@H](C)CN([C@H](C)CO)C(=O)c2cc(NC(=O)Nc3ccc(C(F)(F)F)cc3)ccc2O1	-2	-11	-0.38	0	23
COc1ccc(S(=O)(=O)Nc2ccc3c(c2)CC(=O)N([C@H](C)CO)C[C@@H](C)[C@H](CN(C)Cc2ccccc2)O3)cc1	2	23	0.13	-11	-10
CCn1c2c(c3cc(Br)ccc31)CCCC2=O	-4	8	-0.089	-8	24
O=C1CC(c2ccccc2)Oc2ccc(Cl)cc21 (centres undefined)	-6	-48	0.02	-16	115*
C[C@H](CO)N1C[C@H](C)[C@H](CN(C)Cc2ccc3c(c2)OCO3)Oc2ccc(NC(=O)CCC(F)(F)F)cc2C1=O	0	-11	0.11	0	92*
C[C@@H]1CN([C@H](C)CO)C(=O)Cc2cc(NC(=O)Nc3ccccc3)ccc2O[C@@H]1CN(C)Cc1ccc(C(=O)Nc2ccccc2N)cc1	0	·	0.27	-19	108*
C[C@@H]1CN([C@H](C)CO)C(=O)Cc2cc(NC(=O)Cc3cn(C)c4ccccc34)ccc2O[C@@H]1CN(C)Cc1ccc(C(=O)Nc2ccccc2N)cc1	-2	·	-0.23	10	77
C[C@H](CO)N1C[C@H](C)[C@H](CN(C)C(=O)Nc2ccc3c(c2)OCO3)Oc2c(NC(=O)Nc3ccc(C(F)(F)F)cc3)cccc2C1=O	-3	-67	-0.59	40	115*
C/C=C(/C)C(=O)O[C@@H]1c2cc(OC)c(OC)cc2-c2c(ccc(OC)c2OC)C[C@H]2C(=O)OC[C@H]12	-2	3	0.43	4	117*
C[C@@H]1CN([C@H](C)CO)C(=O)c2cccc(NC(=O)c3ccncc3)c2O[C@@H]1CN(C)Cc1ccc(-c2ccccc2)cc1	0	-5	0.098	1	17
C=C1C(=O)O[C@H]2[C@H]1[C@H](O)CC(=C)[C@@H]1CC(=O)C(C)[C@H]21 (some centres undefined)	-7	-18	-0.13	40	118*
CC1CC[C@@]2(OC1)O[C@H]1CC3C4CC=C5C[C@@H](O[C@@H]6O[C@H](CO)[C@@H](O[C@@H]7O[C@@H](C)[C@H](O)[C@@H](O)[C@H]7O)[C@H](O)[C@H]6O[C@@H]6O[C@@H](C)[C@H](O)[C@@H](O)[C@H]6O)CC[C@]5(C)C4CC[C@]3(C)[C@@]1(O)[C@@H]2C (some centres undefined)	-15	80*	2	74	119*
CNC[C@H]1Oc2ccc(NC(=O)Nc3ccc(F)cc3)cc2CC(=O)N([C@@H](C)CO)C[C@H]1C	1	10	0.37	0	29
C[C@H]1CN([C@@H](C)CO)C(=O)Cc2cc(NC(=O)Cc3cn(C)c4ccccc34)ccc2O[C@@H]1CN(C)S(=O)(=O)c1ccc(F)cc1	3	-6	0.13	20	0
CC(C)[C@@H]1C=C(C(=O)O)O[C@H](OCc2ccc(CO)cc2)C1	·	·	0.071	·	·
C[C@@H]1CN([C@@H](C)CO)C(=O)c2cc(NC(=O)Cc3cn(C)c4ccccc34)ccc2O[C@@H]1CN(C)Cc1ccncc1	-3	20	0.77	23	31
O=C1NCc2c1c1c3ccccc3[nH]c1c1[nH]c3ccccc3c21	-4	21	0.31	30	97*
C[C@@H]1CN([C@@H](C)CO)C(=O)c2cc(NC(=O)C3CC3)ccc2O[C@H]1CN(C)C(=O)NC1CCCCC1	·	-14	21*	1	17
CCCCC/C=C\C/C=C\C/C=C\C/C=C\CCCC(=O)O	·	-36	0.51	-2	-1
O=C(NO)c1cccc(C(=O)N/N=C/c2ccc(O)cc2)c1	·	·	-0.37	·	·
C[C@H](CO)N1C[C@H](C)[C@@H](CN(C)Cc2ccc(-c3ccccc3)cc2)Oc2c(NC(=O)c3ccc(-c4nccs4)cc3)cccc2C1=O	-4	40	-0.12	21	87*
Cc1ccc(S(=O)(=O)Nc2ccc3c(c2)CC(=O)N([C@H](C)CO)C[C@H](C)[C@H](CN(C)Cc2ccc4c(c2)OCO4)O3)cc1	1	44	0.13	10	31
